# Compounds without any hit were thinned out: in the full panel of roughly 83,000, 20% have a hit.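 Treatment: one concentration, 48 hours, 96-well format. Scoring: percent growth, with anything below 10 considered active.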 A number with no mark means an inactive call. The source made the active and inactive calls.
# Tests used:
# Test in all cases: NCI-60 one-dose screen, 48 h (100 = growth as untreated, 0 = no growth, -100 = all killed)
# Conditions in all cases: 10 µM unless noted
# [1] = test system: NCI-H23 lung
# [2] = test system: NCI-H322M lung
# [3] = test system: HOP-62 NSCLC
# [4] = test system: NCI-H460 lung
# [5] = test system: NCI-H522 lung
# [6] = test system: A549/ATCC NSCLC
# [7] = test system: 786-0 renal
# [8] = test system: COLO 205 colon
# [9] = test system: DU-145 prostate
# [10] = test system: K-562 leukemia
# [11] = test system: MALME-3M melanoma
# [12] = test system: MDA-MB-231 breast
# [13] = test system: RXF 393 renal
# [14] = test system: SF-268 CNS
# [15] = test system: SF-295 CNS
# [16] = test system: SF-539 CNS
# [17] = test system: UACC-257 melanoma
# [18] = test system: M14 melanoma
# [19] = test system: HOP-92 NSCLC
# [20] = test system: NCI-H226 lung
SMILES,growth [1],growth [2],growth [3],growth [4],growth [5],growth [6],growth [7],growth [8],growth [9],growth [10],growth [11],growth [12],growth [13],growth [14],growth [15],growth [16],growth [17],growth [18],growth [19],growth [20]
CCc1cnn2c(NCc3ccc[n+]([O-])c3)cc(N3CCCC[C@H]3CCO)nc12,-23.3% (active),-0.876% (active),-33.2% (active),1.82% (active),-42.2% (active),-13.4% (active),7.96% (active),-62.5% (active),5.68% (active),1.85% (active),-46.3% (active),2.67% (active),-64.6% (active),3.65% (active),3.11% (active),-48.1% (active),-42.4% (active),-42.5% (active),,
COc1cc(-c2nc(C(=O)NCC(=O)O)nn2-c2ccc(Cl)cc2)cc(OC)c1OC,97.5%,102%,104%,110%,97.1%,96.6%,103%,108%,111%,89.4%,111%,106%,,108%,95.2%,102%,,98.5%,106%,
COc1cc(N2CCC(N(C)C)CC2)ccc1Nc1ncc(Cl)c(Nc2ccccc2P(C)(C)=O)n1,5.53% (active),-9.57% (active),-4.93% (active),7% (active),-39.4% (active),-35.8% (active),-20.6% (active),-62.7% (active),0.609% (active),12.5%,32%,5.47% (active),-60.1% (active),-26.8% (active),27.7%,-49.3% (active),17.2%,10.3%,-60.2% (active),
Cc1cc2c(-c3nc4ccccn4c3Nc3cccc4ccccc34)c(O)c(O)cc2c(O)c1-c1c(C)cc2c(-c3nc4ccccn4c3Nc3cccc4ccccc34)c(O)c(O)cc2c1O,12.4%,59.4%,,3.9% (active),32%,16.1%,68%,28%,31.4%,15.2%,10.8%,23.3%,39.6%,30.9%,13.1%,20.4%,,27.2%,,
CN1CC[C@@H](c2c(O)cc(O)c3c(=O)cc(-c4ccccc4Cl)oc23)[C@@H]1CO,-26.5% (active),-1.67% (active),-21.2% (active),4.14% (active),-13.8% (active),4.56% (active),4.31% (active),-64.5% (active),10.7%,4.81% (active),-46.8% (active),6.99% (active),-62.8% (active),3.32% (active),3.04% (active),-33.3% (active),-25.8% (active),-35.4% (active),-2.24% (active),
CCN1CCN(Cc2ccc(Cc3ncc(F)c(-c4cc(F)c5nc(C)n(C(C)C)c5c4)n3)nc2)CC1,44.3%,29.3%,44.4%,-56.1% (active),69%,28.5%,46.4%,16%,60.4%,-29.2% (active),65.9%,53.4%,-28.2% (active),54.4%,64.9%,59.8%,52.8%,45.2%,50%,
CCc1nc(C(N)=O)c(Nc2ccc(N3CCC(N4CCN(C)CC4)CC3)c(OC)c2)nc1NC1CCOCC1,32.5%,43.3%,16.9%,17.2%,1.52% (active),12.4%,10.2%,-46.5% (active),45.1%,16.1%,52.4%,20.3%,-92.9% (active),38.3%,12.8%,-78.3% (active),40.5%,15.2%,-25.2% (active),
c1cc(OCCN2CCCCC2)cc(-c2n[nH]c3ccc(-c4ncn[nH]4)cc23)c1,43.8%,37.6%,60.6%,66%,36.8%,63.8%,79.9%,6.03% (active),62.4%,36.9%,13.5%,54.7%,90.3%,77.8%,92.3%,49.4%,70.8%,22.9%,44.8%,
Cc1ccc(NC(=O)c2ccc(CN3CCN(C)CC3)cc2)cc1Nc1nc(-c2cccnc2)cs1,68%,90.2%,60.2%,40.3%,17.7%,39.4%,14.5%,16.1%,76.5%,3.08% (active),-9.2% (active),33.8%,32.9%,70.8%,3.18% (active),-81.5% (active),17%,35.5%,93.1%,
O=C1C=CC2(NN=C(c3ccccc3)N2c2cccc(Cl)c2)c2cccc(O)c21 (stereo not drawn),26.3%,95.1%,37.9%,85.1%,51.3%,33.2%,107%,103%,95.9%,23%,38.7%,68.6%,118%,72.4%,40.8%,33.9%,30.8%,53.2%,110%,
N#CC1(C#N)C(c2cccs2)NC(c2cccs2)C1(C#N)C#N (stereo not drawn),95%,98%,95%,110%,95.9%,100%,101%,106%,102%,95.8%,99.2%,104%,,98.1%,95.6%,97.6%,,102%,113%,
COc1cc2c(cc1OCCCN1Cc3ccc(OCCCCC(=O)N4CCC(CCN5CCCC5)CC4)cc3C1)N=C(N)C21CCCC1,84.5%,107%,,102%,50.7%,85%,85.4%,42.4%,95.2%,4.85% (active),44%,87.1%,90.2%,85.8%,101%,54.7%,85.1%,58.2%,,106%
CCOC(=O)C1=C(C)N=C2Sc3cccc(OC)c3N2[C@H]1c1ccccn1,86.9%,96.4%,80.6%,105%,81.2%,94%,113%,103%,105%,101%,91.2%,90.6%,,94.2%,101%,103%,,103%,93.3%,
Cc1[nH]n(C(N)=S)c(=O)c1N=Nc1ccc(S(=O)(=O)Nc2ccncn2)cc1,102%,128%,103%,100%,99.7%,101%,103%,112%,83.7%,103%,137%,84.7%,108%,85%,125%,99.2%,117%,106%,16.4%,
C=C1C(=O)O[C@H]2[C@H]1CC/C(C=Nc1c(N)cc(C(F)(F)F)cc1C(F)(F)F)=C\CC[C@@]1(C)O[C@@H]21,-29% (active),49.3%,21.3%,-17.9% (active),-55.4% (active),11.9%,-66.5% (active),-59.7% (active),5.82% (active),-4.88% (active),,-49.5% (active),-81.6% (active),1.5% (active),49.7%,-84.5% (active),,-61.2% (active),,
COc1cc(N2CCC(N3CCN(C)CC3)CC2)ccc1Nc1ncnc(Nc2ccccc2S(=O)(=O)C(C)C)n1,102%,109%,,102%,80.5%,104%,99.7%,,100%,94%,106%,95.9%,133%,100%,104%,100%,108%,93.3%,105%,109%
O=C(c1ccc(F)c(F)c1Nc1ccc(I)cc1F)N1CC(O)([C@@H]2CCCCN2)C1,13.9%,13.5%,17.7%,18.8%,18.8%,14.2%,29.1%,-63.9% (active),46.3%,-26.8% (active),-21.8% (active),0.9% (active),-32.3% (active),44.6%,54.9%,29.2%,-10.8% (active),-30.6% (active),-47.8% (active),

# — PubChem BioAssay (NCI)
